Measurements published in the antibiotic and cytotoxicity screens of Wong et al. (2023).
The whole screen tested about 39,000 compounds, of which about 3,300 (8.5%) were called active. The list comes from a sample in which actives are over-represented; it also holds similar structures and randomly drawn compounds.

The molecules below were run on HepG2 (assay: cytotoxicity call (relative viability < 0.9)). Conditions: 10 µM.

SMILES | cytotoxicity call
C[C@@H]1CN([C@H](C)CO)C(=O)c2cc(NC(=O)Nc3ccc(C(F)(F)F)cc3)ccc2O[C@@H]1CN(C)C(=O)Nc1ccc(F)cc1 | active
O=C(C[C@@H]1CC[C@H]2[C@@H](COC[C@H](O)CN2S(=O)(=O)c2cccc(F)c2)O1)NCCCN1CCOCC1 | inactive
Cc1noc(C)c1NC(=O)N(C)C[C@@H]1Oc2cc(C#CCN(C)C)ccc2S(=O)(=O)N([C@@H](C)CO)C[C@H]1C | inactive
C[C@@H]1CN([C@@H](C)CO)C(=O)c2cc(NC(=O)CCN3CCOCC3)ccc2O[C@@H]1CN(C)S(=O)(=O)c1ccccc1 | inactive
C[C@@H]1CN([C@H](C)CO)C(=O)c2cc(NS(=O)(=O)c3ccc(F)cc3)ccc2O[C@@H]1CN(C)S(C)(=O)=O | inactive
C[C@H](CO)N1C[C@H](C)[C@@H](CN(C)S(=O)(=O)c2ccccc2F)Oc2ncc(Br)cc2C1=O | inactive
Cn1cncc1[C@@](N)(c1ccc(Cl)cc1)c1ccc2c(c1)c(-c1cccc(Cl)c1)cc(=O)n2C | active
CC(C)C[C@@](O)(CC(=O)O)C(=O)O | inactive
C[C@H]1CN([C@@H](C)CO)C(=O)CCCn2cc(nn2)CO[C@H]1CN(C)Cc1ccc(C(=O)Nc2ccccc2N)cc1 | inactive
C[C@H]1CN([C@@H](C)CO)C(=O)c2cc(C#Cc3cccc(F)c3)cnc2O[C@@H]1CN(C)CC1CCOCC1 | inactive
COc1ccc(CN(C)C[C@H]2OCCCC[C@H](C)Oc3ccc(NS(=O)(=O)c4ccc(F)cc4)cc3C(=O)N([C@H](C)CO)C[C@H]2C)cc1 | inactive
C[C@@H]1CCCCO[C@H](CN(C)C(=O)NC2CCCCC2)[C@H](C)CN([C@H](C)CO)C(=O)c2cc(NC(=O)Nc3ccc(F)cc3)ccc2O1 | active
COc1cccc(OC)c1C(=O)NC1C(=O)N2C1SC(C)(C)C2C(=O)[O-].[Na+] (stereo not drawn) | inactive
Cc1cc(C)nc(NS(=O)(=O)c2ccc(NC(=O)c3cccn(OCc4ccc(F)cc4)c3=O)cc2)n1 | inactive
C[C@@H]1CCCCO[C@@H](CN(C)C(=O)Nc2cccc3ccccc23)[C@H](C)CN([C@@H](C)CO)C(=O)c2cc(NS(=O)(=O)c3cccs3)ccc2O1 | inactive
Cc1nc(CSCc2ccc(Cl)cc2Cl)cs1 | inactive
C[C@H]1CN([C@@H](C)CO)C(=O)c2cccc(NC(=O)Nc3cccc4ccccc34)c2O[C@@H]1CN(C)C(=O)Nc1ccc(C(F)(F)F)cc1 | active
C[C@@H]1CN([C@H](C)CO)C(=O)c2cccc(NC(=O)C3CCCCC3)c2O[C@H]1CN(C)Cc1ccc(Cl)c(Cl)c1 | inactive
C[C@@H]1CN([C@@H](C)CO)C(=O)Cc2cc(NC(=O)Nc3ccc(C(F)(F)F)cc3)ccc2O[C@H]1CN(C)S(C)(=O)=O | inactive
N#Cc1ccc[nH]c1=O | inactive
COc1ccc(NC(=O)Nc2ccc3c(c2)C(=O)N([C@H](C)CO)C[C@@H](C)[C@@H](CN(C)Cc2ccc(C(F)(F)F)cc2)O3)cc1 | inactive
O=C(O)c1cc(N=Nc2ccc(S(=O)(=O)Nc3ccccn3)cc2)ccc1O | inactive

SMILES | cytotoxicity call
C[C@H]1CCCCO[C@H](CN(C)Cc2ccc(Cl)c(Cl)c2)[C@@H](C)CN([C@@H](C)CO)C(=O)c2cc(NC(=O)Nc3ccc4c(c3)OCO4)ccc2O1 | active
C[C@@H]1CN([C@@H](C)CO)C(=O)c2cc(NC(=O)Nc3ccc(C(F)(F)F)cc3)ccc2O[C@@H](C)CCCCO[C@H]1CN(C)C(=O)Nc1cccc2ccccc12 | inactive
C[C@@H]1CN([C@@H](C)CO)S(=O)(=O)c2ccc(Br)cc2O[C@@H]1CN(C)C(=O)NC1CCCCC1 | inactive
COc1ccc(S(=O)(=O)N(C)C[C@@H]2Oc3cc(-c4ccccc4OC)ccc3S(=O)(=O)N([C@H](C)CO)C[C@H]2C)cc1 | inactive
Cc1noc(C)c1S(=O)(=O)N(C)C[C@H]1Oc2c(NS(=O)(=O)c3cn(C)cn3)cccc2C(=O)N([C@@H](C)CO)C[C@H]1C | inactive
COc1ccc(S(=O)(=O)N(C)C[C@H]2OCCCC[C@@H](C)Oc3ccc(NC(=O)Nc4ccc5c(c4)OCO5)cc3C(=O)N([C@H](C)CO)C[C@@H]2C)cc1 | inactive
Cc1ccc(S(=O)(=O)N(C)C[C@H]2OCCCC[C@H](C)Oc3ccc(NC(=O)CCC(F)(F)F)cc3C(=O)N([C@H](C)CO)C[C@H]2C)cc1 | inactive
C[C@H](CO)N1C[C@H](C)[C@H](CN(C)Cc2ccc3c(c2)OCO3)OCCCC[C@H](C)Oc2ccc(NC(=O)Nc3cccc4ccccc34)cc2C1=O | active
C[C@H]1CN([C@@H](C)CO)C(=O)c2cccc(NC(=O)Nc3ccc(C(F)(F)F)cc3)c2O[C@@H]1CN(C)C(=O)Nc1ccc(C(F)(F)F)cc1 | active
Cc1noc(C)c1S(=O)(=O)N(C)C[C@@H]1Oc2ccc(NS(C)(=O)=O)cc2C(=O)N([C@@H](C)CO)C[C@@H]1C | inactive
C[C@@H]1CN([C@@H](C)CO)S(=O)(=O)c2ccc(C#CC3CC3)cc2O[C@H]1CN(C)C(=O)C1CCCCC1 | inactive
C[C@H](CO)N1C[C@H](C)[C@H](CN(C)S(=O)(=O)c2ccc3c(c2)OCCCO3)OCc2cn(nn2)CCCC1=O | inactive
C[C@H]1CN([C@@H](C)CO)C(=O)Cc2cc(NC(=O)C3CC3)ccc2O[C@@H]1CN(C)S(=O)(=O)c1ccccc1 | inactive
C[C@H]1CCCCO[C@@H](CN(C)C(=O)Nc2ccccc2)[C@@H](C)CN([C@@H](C)CO)C(=O)c2cc(NS(=O)(=O)c3ccc(Cl)cc3)ccc2O1 | inactive
C[C@H](CO)N1C[C@H](C)[C@@H](CN(C)C(=O)CN2CCOCC2)Oc2ncc(C3=CCCCC3)cc2C1=O | inactive
CC1(N)CCN(c2cccnc2NC(=O)c2nc(-c3ncccc3C(F)(F)F)cnc2N)CC1 | inactive
C[C@H](CO)N1C[C@H](C)[C@@H](CN(C)Cc2ccc(-c3ccccc3)cc2)Oc2ccc(NC(=O)Cc3cn(C)c4ccccc34)cc2C1=O | inactive
C[C@H](CO)N1C[C@H](C)[C@@H](CN(C)Cc2ccc3c(c2)OCO3)OCCCC[C@H](C)Oc2ccc(NC(=O)C3CCCCC3)cc2C1=O | inactive
COc1cccc(-c2cnc3c(c2)C(=O)N([C@H](C)CO)C[C@H](C)[C@H](CN(C)S(=O)(=O)c2ccccc2)O3)c1 | active
C[C@@H]1CN([C@H](C)CO)C(=O)Cc2cc(NS(=O)(=O)c3cccs3)ccc2O[C@@H]1CN(C)CC1CC1 | inactive
C[C@@H]1CN([C@@H](C)CO)C(=O)c2cccc(NC(=O)Nc3ccc(F)cc3)c2O[C@@H]1CN(C)Cc1ccc(Cl)c(Cl)c1 | inactive
